Test results as given in PMC12136788.
Where a chain is given by its changes, count along the chain named. In all, about 5,800 sequences were measured (“enrichment r”: median about 0.54, highest 2% from about 16 on). Only a selection was taken, and the highest values are over-represented in it overall.

B1: chr4:140153917:140154018:-|5pUTR|ENSG00000196782|msi1|FALSE|bound_elsewhere (ssRNA)
RNA: GGGAGUUCUACAGUCCGACGAUCUUUGCAGUCGCCUCGGACUGUCCAUGUGUUUACUUCCCCCAGCCCGAGGAUUCGAUAUCUAGGUUCCUGUGAAAUGCAACUGAGCAGCCAAAGUACUUUGAGAACACGGGGCGGCAUAAACAACAGAGGAUUGAGCAUCA
B2: ENSG00000070961:be:win_2801|CDS|ENSG00000070961|bound_else_gene|NA|bound_elsewhere_windowed (ssRNA)
RNA: GGGAGUUCUACAGUCCGACGAUCGUCAUGCAUUCUAUCAACUUGUAGUAGUCUUUACACUCUUAUUUGCUGGAGAAAAGUUUUUUGACAUUGAUAGUGGAAGAAAUGCUCCUUUGCAUGCUCCUCCUUCAGAACAUUAUACUACAACAGAGGAUUGAGCAUCA
B3: chr10:122937732:122937852:-|CDS|ENSG00000119965|unk|total|mutant (ssRNA)
RNA: GGGAGUUCUACAGUCCGACGAUCGUAAGUGACAACUCAAAUAUACCCAACUCCGAGUUGCUGCCUUUUCUCCAGAAUUUAUGCCGUCAAGUUAAUCAUCUCCAUGUGGGAAAUAAGACCGAGUGUCAGGAAAACAUCACCAAGCAACAGAGGAUUGAGCAUCA
B4: chr4:168927217:168927233:+|3pUTR|ENSG00000129116|msi1_unk|FALSE|overlapping (ssRNA)
RNA: GGGAGUUCUACAGUCCGACGAUCAACCACCCAAAUGACCAAGGCAUAUAUAGUAUUUGGAGGAAUCAGGGGUUUGGAAGGAGUAGGGAGGAGAAUGAAGGAAAAUGCAACCAGCAUGAUUAUAGUGUGUUCAUUUAGAUAAAACAACAGAGGAUUGAGCAUCA
B5: chr17:58090057:58090109:+|3pUTR|ENSG00000264364|msi1_unk|FALSE|overlapping (ssRNA)
RNA: GGGAGUUCUACAGUCCGACGAUCGGGUAGGAUUAGCUUGAAUCUUUUUUUUCUUUACAUUUUUCUCCUGUCUGCUCCCUGCUUAGCCCUCAGUUUCCUCAUUCCUCUGGAGUUCUCUUAGAGCAGCCCCUGUUGUUAGUUGGCCAACAGAGGAUUGAGCAUCA
B6: chr3:15254852:15254953:-|3pUTR|ENSG00000131370|msi1|total|mutant (ssRNA)
RNA: GGGAGUUCUACAGUCCGACGAUCAAACUGUUAAUUCUGUCACAGCCUGUAUAUUUCCGUCAUUUGUAAAUCUCUUCAUACAACCGUGACUUCUUUUUUGACUGAUACAGUAUCUUAAUUACAAGGUUAUUUUGUACUUGUCUUCAACAGAGGAUUGAGCAUCA
B7: chr19:57593639:57593745:+|3pUTR|ENSG00000171649|unk|FALSE|unique (ssRNA)
RNA: GGGAGUUCUACAGUCCGACGAUCUGAACCUUCUUAUUUCUCUACAUUCUUGCCAUACUUGGUAUGGUUAGUCUUUUUAAUUUUAGUUGUUUUAAUAGCUGUAUAAUAGCAUCUGUCUGUGAUUUUAUUGCAUUUUUCUGGUAUCAACAGAGGAUUGAGCAUCA
B8: chr1:20742972:20743075:-|3pUTR|ENSG00000127483|unk|FALSE|unique (ssRNA)
RNA: GGGAGUUCUACAGUCCGACGAUCUAACCCUUUCUUAUUUGUAUUUGUUUUAGUAUUGUGAAGUUGUGUUAAAUAGUACUAGCUAGAAAUACAAAUUUCUGGUUAUCAUUUCUCUUCCCUGUGGCACUUGACAUUUUAAUUGUCCAACAGAGGAUUGAGCAUCA
B9: chr1:228494639:228494729:+|3pUTR|ENSG00000168159|msi1_unk|FALSE|overlapping (ssRNA)
RNA: GGGAGUUCUACAGUCCGACGAUCGCCAUCGUGUCUCAUCUUGCUGUUAUCUCUAGCUCUUUCCCUCCUCCCAUUUCCUUUAGUAGUUGAAUUUUGCAAAGCUUGUAGCAGUAGCUCAGUUGCCUGCAGCAUCCUUGUGUGUAGCAACAGAGGAUUGAGCAUCA
B10: chr19:57593639:57593745:+|3pUTR|ENSG00000171649|unk|total|mutant (ssRNA)
RNA: B7 RNA with U68C, A69C, U83C, A84C, U95C, A96C, U106C, A107C
B11: chr1:228494639:228494729:+|3pUTR|ENSG00000168159|msi1_unk|total|mutant (ssRNA)
RNA: GGGAGUUCUACAGUCCGACGAUCGCCAUCGUGUCUCAUCUUGCUGUUAUCUCCCGCUCUUUCCCUCCUCCCAUUUCCUUCCGCCGUUGAAUUUUGCAAAGCUUGCCGCAGCCGCUCAGUUGCCUGCAGCAUCCUUGUGUGCCGCAACAGAGGAUUGAGCAUCA
B12: chr10:30313878:30313980:-|CDS|ENSG00000107951|unk|total|mutant (ssRNA)
RNA: GGGAGUUCUACAGUCCGACGAUCUGUUUUUAUAUUUAAGCCCUUCAUGUACUUACUCAUUUUUUCUUCUGUGUAAUAAUCUACCGGGAAGGGAGCAAAACAAACCUGAUUCUUCUCCUCUGUACAUUCAGAAUCCAUUUGAAACAACAGAGGAUUGAGCAUCA
B13: chr7:123541454:123541562:-|3pUTR|ENSG00000128609|unk|total|mutant (ssRNA)
RNA: GGGAGUUCUACAGUCCGACGAUCUCCACCGUGUCAUUUUAUUUCCGUCAUUAUUGAAUUAUACCAUUUACUCUGUUUUCUUACCGUCUUAAUUUUAUUAUAUUUUGUUGUUACUGUAUUAUAUUUGAAAACCUUCAAAUCCGACAACAGAGGAUUGAGCAUCA

What follows are binders tested against MSI1 full-length (mouse, UniProt Q61474 1-362) (assay: nsRBNS (natural sequence RNA bind-n-seq); RBNS binding buffer (assumed for nsRBNS): 25 mM Tris pH 7.5, 150 mM KCl, 3 mM MgCl2, 0.01% Triton X-100, 500 ug/ml BSA, 20 U/ml SUPERase-In, 4 C; UNK is unkempt and MSI1 is Musashi-1; names of the RNAs are library labels; protein concentration not given here; high values mean tight binding).
Sequence of MSI1 full-length (Q61474 whole entry): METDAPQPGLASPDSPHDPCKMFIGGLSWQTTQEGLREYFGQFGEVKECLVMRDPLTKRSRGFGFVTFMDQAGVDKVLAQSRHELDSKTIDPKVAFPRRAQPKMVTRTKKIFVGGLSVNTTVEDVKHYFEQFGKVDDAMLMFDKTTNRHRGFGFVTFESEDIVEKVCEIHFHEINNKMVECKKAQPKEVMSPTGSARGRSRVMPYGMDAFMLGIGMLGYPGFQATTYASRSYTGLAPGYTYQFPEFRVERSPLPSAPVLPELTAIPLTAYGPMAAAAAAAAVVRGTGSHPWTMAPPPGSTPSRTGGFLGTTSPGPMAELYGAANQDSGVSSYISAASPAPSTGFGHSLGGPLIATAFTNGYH
In the case of B1, the binding signal is reported as 0.362 enrichment R. B2 showed a binding signal of 0.822 enrichment R. In the case of B3, the binding signal is reported as 0.448 enrichment R. With B4 the binding signal was 4.58 enrichment R. With B5 the binding signal was 4.46 enrichment R. B6 was tested, and the binding signal was 0.393 enrichment R. Work on B7 yielded a binding signal of 19.1 enrichment R. B8 showed a binding signal of 3.75 enrichment R. B9 gave a binding signal of 21.5 enrichment R. For B10, the binding signal was 1.4 enrichment R. With B11 the binding signal was 0.702 enrichment R. For B12, the binding signal was 0.482 enrichment R. B13 showed a binding signal of 37 enrichment R.
